Some test systems named below: NCI-H23 lung; NCI-H226 lung; NCI-H322M lung; HOP-62 NSCLC; NCI-H460 lung; HOP-92 NSCLC; NCI-H522 lung; A549/ATCC NSCLC; 786-0 renal; COLO 205 colon; DU-145 prostate; K-562 leukemia; MALME-3M melanoma; MDA-MB-231 breast; RXF 393 renal; SF-268 CNS; SF-295 CNS; SF-539 CNS; UACC-257 melanoma; M14 melanoma.
Test in all cases: NCI-60 one-dose screen, 48 h (100 = growth as untreated, 0 = no growth, -100 = all killed)
Holding throughout (conditions): 10 µM unless noted

About 83,000 compounds went through this panel and 20% of them were active in at least one assay; those are over-represented in the sample as a whole.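 Values shown are percent growth following 48 h exposure of cells in 96-well plates to a single concentration of compound; below 10 was considered active.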 A number with no mark means an inactive call. Activity calls are given as the source filed them.

On to `Cn1c(=O)c2c(c3ccccc31)OC(N)=C(C#N)C21C(=O)c2ccccc2C1=O`, for which the growth in the experiment on NCI-H23 lung is 87.5%; with NCI-H226 lung it was 81%; in the experiment on NCI-H322M lung, 91.5%; in the experiment on HOP-62 NSCLC it was 80.3%; in the experiment on NCI-H460 lung, 85%; in the experiment with HOP-92 NSCLC, 92.8%. Further, the growth is 95.9% in the experiment on NCI-H522 lung; 95.7% in the experiment with A549/ATCC NSCLC; 95.1% in the experiment with 786-0 renal; 102% in the experiment with COLO 205 colon; 107% in the experiment with DU-145 prostate; 111% in the experiment on K-562 leukemia. Further, the growth in the experiment on MALME-3M melanoma was 86.5%; in the experiment with MDA-MB-231 breast, 81.6%; in the experiment on RXF 393 renal, 91%; with SF-268 CNS, 93%; in the experiment with SF-295 CNS, 102%; with SF-539 CNS, 91.9%. For the same compound, the growth was 108% in the experiment with UACC-257 melanoma and 87.2% in the experiment on M14 melanoma.

Regarding `CCN1C(=O)N(CC)C2C1NN=c1s/c(=C3\C(=O)N(CCc4ccccc4)c4ccccc43)c(=O)n12` (stereo not given), the growth with NCI-H23 lung is 22.7%; in the experiment with NCI-H226 lung it was 24.8%; in the experiment on NCI-H322M lung, 36.1%; in the experiment on HOP-62 NSCLC, 24.4%; with NCI-H460 lung, 1.95% (active); with HOP-92 NSCLC, 38.1%. Moreover, the growth with NCI-H522 lung was -5.28% (active); in the experiment with A549/ATCC NSCLC it was 16.1%; in the experiment with 786-0 renal, 22.1%; in the experiment with COLO 205 colon, 7.44% (active); in the experiment with DU-145 prostate, 5.49% (active); in the experiment with K-562 leukemia, 7.99% (active). In addition, the growth with MALME-3M melanoma is 33.3%; in the experiment on MDA-MB-231 breast it was 2.5% (active); with RXF 393 renal it was -5.91% (active); in the experiment on SF-268 CNS it was 47%; in the experiment with SF-295 CNS, 9.5% (active); with SF-539 CNS it was -37.4% (active). Further, the figures for the growth with UACC-257 melanoma and in the experiment with M14 melanoma were 53.2% and 13.6%, respectively.

As for `CC1=NN(c2ccc(Cl)cc2)CC1(C)N=O` (stereo not given), the growth in the experiment with NCI-H23 lung is 88.4%; in the experiment on NCI-H226 lung, 76.9%; with NCI-H322M lung, 99.9%; in the experiment with HOP-62 NSCLC it was 95.8%; in the experiment with NCI-H460 lung, 95.9%; in the experiment on HOP-92 NSCLC, 83.3%. The growth is 44.5% in the experiment with NCI-H522 lung; 99.9% in the experiment with A549/ATCC NSCLC; 73.1% in the experiment with 786-0 renal; 67.3% in the experiment with COLO 205 colon; 83.9% with DU-145 prostate; 40.1% with K-562 leukemia. Besides, the growth with MALME-3M melanoma is 68.5%; in the experiment with MDA-MB-231 breast it was 78.3%; in the experiment on RXF 393 renal it was 32.7%; in the experiment with SF-268 CNS it was 94.9%; in the experiment on SF-295 CNS, 101%; with SF-539 CNS, 91%. Besides, the values for the growth with UACC-257 melanoma and with M14 melanoma were 90% and 64.9%, respectively.

As for `CCN(CC)CCN(CCN(CC)CC)c1ccccc1`, the growth in the experiment with NCI-H23 lung is 93%; in the experiment on NCI-H226 lung it was 94.6%; in the experiment with NCI-H322M lung, 103%; in the experiment on HOP-62 NSCLC it was 98.5%; in the experiment with NCI-H460 lung it was 107%; in the experiment with HOP-92 NSCLC it was 67.3%. Moreover, the growth is 79% in the experiment on NCI-H522 lung; 93.1% in the experiment on A549/ATCC NSCLC; 67.4% in the experiment on 786-0 renal; 97.8% in the experiment on COLO 205 colon; 109% in the experiment on DU-145 prostate; 93% in the experiment with K-562 leukemia. In addition, the growth with MALME-3M melanoma was 110%; in the experiment on MDA-MB-231 breast, 89.6%; with RXF 393 renal, 90.8%; in the experiment on SF-268 CNS, 97.7%; in the experiment on SF-295 CNS, 111%; with SF-539 CNS, 87.6%. Besides, the results for the growth in the experiment on UACC-257 melanoma and in the experiment on M14 melanoma were 93.1% and 82.3%, respectively.

Consider `N#C/C(=C\c1ccc(Br)cc1)c1cc2ccccc2[nH]1`, for which the growth in the experiment with NCI-H23 lung is 92.1%; in the experiment with NCI-H226 lung, 92.7%; in the experiment with NCI-H322M lung, 91.6%; with HOP-62 NSCLC, 86.3%; in the experiment with NCI-H460 lung, 96.1%; with HOP-92 NSCLC, 70.4%. Also, the growth is 85% in the experiment on NCI-H522 lung; 101% in the experiment on A549/ATCC NSCLC; 93.3% in the experiment on 786-0 renal; 105% in the experiment on COLO 205 colon; 104% with DU-145 prostate; 86.4% in the experiment on K-562 leukemia. Besides, the growth with MALME-3M melanoma is 99.3%; in the experiment on MDA-MB-231 breast, 79.5%; in the experiment with RXF 393 renal it was 115%; in the experiment with SF-268 CNS it was 102%; in the experiment with SF-295 CNS, 95.6%; with SF-539 CNS it was 93.3%. In addition, the growth in the experiment with UACC-257 melanoma was 100%; in the experiment with M14 melanoma, 101%.

With `Cc1cc2nc3c4ccccc4n(CCN(C)C)c3nc2cc1C`, the growth in the experiment with NCI-H23 lung was 8.98% (active); in the experiment with NCI-H226 lung it was 11.3%; with NCI-H322M lung, 0.121% (active); in the experiment on HOP-62 NSCLC, 2.09% (active); in the experiment with NCI-H460 lung it was -32.7% (active); with HOP-92 NSCLC, 28.1%. Also, the growth in the experiment on NCI-H522 lung was -19.1% (active); in the experiment on A549/ATCC NSCLC, -33.8% (active); with 786-0 renal, 23.2%; in the experiment on COLO 205 colon, -29.8% (active); in the experiment on DU-145 prostate it was 1.97% (active); in the experiment with K-562 leukemia it was 8.35% (active). In addition, the growth is -10.5% (active) in the experiment on MALME-3M melanoma; 3.96% (active) with MDA-MB-231 breast; 8.24% (active) in the experiment on RXF 393 renal; 31.2% with SF-268 CNS; 27.6% in the experiment with SF-295 CNS; 12.2% in the experiment on SF-539 CNS. For the same compound, the growth with UACC-257 melanoma is 2.35% (active); in the experiment on M14 melanoma it was 13.2%.

As for `S=c1ssnc1-c1cccs1`, the growth in the experiment with NCI-H23 lung is 85%; with NCI-H226 lung, 96.1%; with NCI-H322M lung, 94.5%; in the experiment with HOP-62 NSCLC it was 103%; in the experiment with NCI-H460 lung, 107%; in the experiment with HOP-92 NSCLC, 80.5%. Besides, the growth in the experiment with NCI-H522 lung is 96.3%; in the experiment with A549/ATCC NSCLC, 117%; with 786-0 renal, 65.1%; with COLO 205 colon it was 115%; with DU-145 prostate, 123%; with K-562 leukemia, 73.3%. The growth was 66.3% with MALME-3M melanoma; 88.8% in the experiment on MDA-MB-231 breast; 116% with RXF 393 renal; 97.9% with SF-268 CNS; 78.3% in the experiment on SF-295 CNS; 106% with SF-539 CNS. The figures for the growth in the experiment with UACC-257 melanoma and with M14 melanoma were 107% and 94.2%, respectively.

`CC12CCC(/C(=C/NNc3ccc([N+](=O)[O-])cc3[N+](=O)[O-])C1=O)C2(C)C` (stereo not given): the growth with NCI-H23 lung was 78.1%; in the experiment with NCI-H226 lung it was 87.1%; in the experiment with NCI-H322M lung it was 83.6%; in the experiment with HOP-62 NSCLC, 100%; in the experiment on NCI-H460 lung it was 45.1%; in the experiment on HOP-92 NSCLC, 79.7%. The growth was 36.2% in the experiment on NCI-H522 lung; 77.9% in the experiment with A549/ATCC NSCLC; 96.4% with 786-0 renal; 91.4% in the experiment with COLO 205 colon; 4.67% (active) in the experiment on DU-145 prostate; 77.9% with K-562 leukemia. Besides, the growth is 128% in the experiment with MALME-3M melanoma; 66.1% with MDA-MB-231 breast; 64.6% in the experiment with RXF 393 renal; 77.8% with SF-268 CNS; 85.2% in the experiment on SF-295 CNS; 102% in the experiment on SF-539 CNS. In addition, the growth is 64.4% in the experiment with UACC-257 melanoma and 65.5% in the experiment with M14 melanoma.
